Rows were chosen to be rich in hits. Some 22% of all compounds tested hit in one or more screens of this group.
Pf growth 48h: P. falciparum growth inhibition at 48 hours (one generation) | P. falciparum luciferase growth in erythrocytes, 48 h | Potency, µM (top dose mostly 28.7 µM), usual class: inhibitors | 5.9% of 310,000 active
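Here the parasites carry a stable luciferase gene and grow inside erythrocytes in Albumax-based RPMI medium with compound for one erythrocytic cycle. Activity is scored as loss of luminescent signal.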
Shiga inhibitor: inhibitors of Shiga toxin in Vero cells; Vero cells, Shiga toxin protein synthesis inhibition reporter; inhibition, % at 38.7 µM; 9.2% of 290,000 active; in the data active = inhibition mostly above about 28%, no sharp cut-off; inactive = mostly below about 43%
LmPK inhibitor: blocks Leishmania mexicana pyruvate kinase activity; Q27686; purified LmPK, Kinase-Glo ATP luminescence, 1 h; Potency, µM (highest dose often 57.5 µM), hits mostly inhibitors; 0.37% of 290,000 active
Target sequence (Q27686 whole entry, looked up): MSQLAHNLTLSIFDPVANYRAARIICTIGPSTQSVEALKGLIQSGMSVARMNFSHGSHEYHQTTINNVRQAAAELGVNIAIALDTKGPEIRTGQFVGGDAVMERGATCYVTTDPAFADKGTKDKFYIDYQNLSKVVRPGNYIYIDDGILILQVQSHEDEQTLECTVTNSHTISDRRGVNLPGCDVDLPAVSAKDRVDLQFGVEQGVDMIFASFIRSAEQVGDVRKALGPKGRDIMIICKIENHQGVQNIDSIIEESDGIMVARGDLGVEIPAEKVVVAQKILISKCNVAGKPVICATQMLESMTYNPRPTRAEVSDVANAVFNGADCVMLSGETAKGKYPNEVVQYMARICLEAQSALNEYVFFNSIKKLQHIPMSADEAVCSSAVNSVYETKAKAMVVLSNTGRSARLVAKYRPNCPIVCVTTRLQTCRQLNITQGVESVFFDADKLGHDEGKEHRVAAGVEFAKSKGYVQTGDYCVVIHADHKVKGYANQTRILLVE
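qHTS format; LmPK 0.1 nM; substrates PEP 0.5 mM and ADP 0.1 mM. One-hour room-temperature incubation, then coupled luciferase luminescence; 0.5 nM enzyme wells mark activation.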
CHX counter: counter-screen hit for Shiga toxin inhibitors, cycloheximide. cell reporter, cycloheximide protein synthesis inhibition counterscreen. max response, %. 12% of 300,000 active. AID 2314; in the data active = max response mostly above about 13%, no sharp cut-off; inactive = mostly below about 14%; note: read at 38.3 µM for the half of the compounds with a filed dose
Pf growth 96h: inhibits malaria parasite growth, 96 h; P. falciparum luciferase reporter growth, 96 h; Potency, µM (highest dose often 28.7 µM), hits mostly inhibitors; 6.9% of 320,000 active; AID 504834
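Infected RBCs, 2% Hct / 0.05% parasitemia final; luciferase-reporter P. falciparum; cpd 96 h, 37 C, 5% CO2; luciferase detection reagent; luminescence.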
Each line names hits and unclear results; the compound was inactive in the other large screens. Unless noted, calls come from the whole dose curve; as a rule, active = well fitted inhibition curve with a large enough effect; inconclusive = small, poorly fitted or top-dose-only effect, or another doubt; inactive = no such curve, though single readings can be large or run the other way.

CC(C)CNC(=S)N1CCC(c2nc(-c3ccc(F)cc3)no2)CC1	Pf growth 96h inconclusive
CCC(=O)Nc1ccc(C(=O)CSc2nc3ccc(C)cc3[nH]2)cc1	CHX counter 19.0
CCC(C)[C@H]1CN=C(N)N1CCCc1cc(OC)c(OC)c(OC)c1 (stereo partly drawn)	Pf growth 48h 10µM, Pf growth 96h 13µM
CCCOc1ccc(/C=C/C(=O)N2CCOCC2)cc1	Shiga inhibitor 61, CHX counter 56
CCn1cnc2cc(NC(=O)c3ccc(C)cc3)ccc21	Shiga inhibitor 49, CHX counter 44
CC(=O)N(C(C)=O)C1=C(C#N)C2(CCCCC2)Cc2ccccc21	none
COc1ccc(OCCCC(=O)Nc2cccc([N+](=O)[O-])c2C)cc1	none
CC(C)C[C@@H](CC#N)N1CCN(Cc2ccccc2)CCC1=O	Pf growth 96h inconclusive
COc1ccc2nc(NC(=O)c3ccc(NS(=O)(=O)c4cccs4)cc3)sc2c1	CHX counter 34.7, Pf growth 96h inconclusive
CCCN(CC(=O)Nc1ccc(C(N)=O)cc1)CC(=O)Nc1ccc(F)c(F)c1F	none
Cc1ccc(-c2c(C(=O)NCCc3ccccc3)oc(=O)c3ccccc23)cc1	none (no result: Pf growth 48h, LmPK inhibitor, Pf growth 96h)
CCOC(=O)c1ccc2c(c1)nc(SCC(=O)c1cc3ccccc3o1)n2CC	Pf growth 96h inconclusive (no result: Pf growth 48h)
CCCCNC(=O)c1onc(CSc2ccccc2)c1C(=O)NCCCC	Pf growth 48h inconclusive, Pf growth 96h 11.7µM (no result: Shiga inhibitor, LmPK inhibitor, CHX counter)
CCc1nc2ccccc2c(C(=O)OCC(=O)NCc2ccc3c(c2)OCO3)c1C	Pf growth 96h inconclusive
COc1ccc2nc(NC(=O)Nc3ccccc3)sc2c1	Shiga inhibitor 92, CHX counter 56, Pf growth 96h inconclusive
CCOC(=O)C1=C(N)Oc2ccc(Br)cc2C1C(C#N)C(=O)OCC (stereo not drawn)	none (no result: Pf growth 48h, LmPK inhibitor, Pf growth 96h)
COc1ccc(CC(=O)NNC(=O)c2ccccn2)cc1	Pf growth 48h inconclusive, CHX counter 12, Pf growth 96h inconclusive
O=C(CN1C(=O)COc2ccccc2C1=O)c1ccc2c(c1)OCCO2	CHX counter 28
O=C(OCc1ccc([N+](=O)[O-])cc1)c1cc(=O)c2ccccc2o1	CHX counter 9.7
COc1ccc(CC(=O)N/N=C(\C)c2cccnc2)cc1	none
C[C@H]1CN=C(N(C)C)N1CC1CCCCC1	none (no result: Shiga inhibitor, LmPK inhibitor, CHX counter)
COc1ccc(S(=O)(=O)N2CCCCC2)cc1NC(=O)CN1CCN(C(C)=O)CC1	Pf growth 48h inconclusive
CN1CCN(c2ccc(CNC(=O)c3ccc4c(c3)OCCO4)cc2)CC1	none
C=CCC1NS(=O)(=O)OC(CCc2ccccc2)C1O (stereo not drawn)	none
C=C[C@]1(C)C[C@@H](OC(=O)CSCCN(CC)CC)[C@]2(C)C(C)CC[C@]3(CCC(=O)[C@H]32)[C@@H](C)[C@@H]1O (stereo partly drawn)	Pf growth 48h 13.1µM, Pf growth 96h 2.08µM (no result: Shiga inhibitor, LmPK inhibitor, CHX counter)
O=C(CSc1nc2ccccc2s1)NCC1CCCO1 (stereo not drawn)	none
COc1ccccc1Oc1c(C)oc2c(CN3CCN(C)CC3)c(O)ccc2c1=O	none
Cc1ccc(C)c(C(=O)C(C)OC(=O)CN2C(=O)NC3(CC(C)CC(C)(C)C3)C2=O)c1 (stereo not drawn)	none
COc1cccc(CNS(=O)(=O)c2ccc3c(c2)N(C)CCO3)c1	none
CCOc1ccc(-c2nc3ccc(-c4nc5ccc(N6CCN(C)CC6)cc5[nH]4)cc3[nH]2)cc1	none (no result: Pf growth 48h, LmPK inhibitor, Pf growth 96h)
COc1ccc(N(CC(O)Cn2c3ccccc3c3ccccc32)S(=O)(=O)c2ccccc2)cc1 (stereo not drawn)	Pf growth 48h inconclusive, Pf growth 96h 10.4µM
COc1ccc2cc3cc(C(=O)NCCCN4CCC(C)CC4)oc3nc2c1	Pf growth 48h inconclusive, Shiga inhibitor 128, CHX counter 43
CN(C(=O)COC(=O)c1ccc(=O)n(Cc2ccccc2)n1)C1CCCCC1	none (no result: Shiga inhibitor, LmPK inhibitor, CHX counter)
O=C(Cc1c(Cl)cccc1Cl)OCc1ccccn1	Pf growth 48h inconclusive, Shiga inhibitor 59, CHX counter 25, Pf growth 96h inconclusive
O=C(Nc1ccc(F)c(Cl)c1)c1cccnc1	CHX counter 13.7
O=C(N/N=C/c1cccnc1)c1ccco1	Shiga inhibitor 66, CHX counter 26
Cc1ccc(N/C=C/C(=O)c2cccs2)cc1C	LmPK inhibitor inconclusive, CHX counter 31
O=C(Nc1ccc2oc(-c3ccccc3F)nc2c1)c1ccc([N+](=O)[O-])o1	Pf growth 48h inconclusive
O=C(NCc1ccccc1)c1n[nH]nc1-c1ccccc1O	CHX counter 18.0
O=C(CSc1nc2ccccc2[nH]1)Nc1cc(C(F)(F)F)ccc1N1CCOCC1	Pf growth 48h inconclusive, Pf growth 96h 5.2µM
C/C(=N\NC(=O)c1cc(C(C)(C)C)[nH]n1)C12CC3CC(CC(C3)C1)C2	Pf growth 48h 2.6µM, CHX counter 23
CCOc1ccccc1NC(=O)CCc1nnc2ccc(N3CCC4(CC3)OCCO4)nn12	Pf growth 48h inconclusive
Cc1cc(Br)ccc1NC(=O)c1sc2ncnc(N3CCN(c4ccccn4)CC3)c2c1C	Pf growth 48h inconclusive
Cc1ccc(Cl)cc1NC(=S)N(C)N	none
O=C(Nc1ccccn1)c1ccc2ccccc2c1O	Shiga inhibitor 66, CHX counter 40
CC1CCCC(NC(=O)COC(=O)c2ccc3ncsc3c2)C1C (stereo not drawn)	none (no result: Shiga inhibitor, LmPK inhibitor, CHX counter)
CC(=O)Nc1ccc2nc(NC(=O)CCc3ccccc3)sc2c1	Pf growth 48h inconclusive, Shiga inhibitor 56.4, CHX counter 26.7, Pf growth 96h inconclusive
O=C(CCC(=O)N1CCOCC1)NCCc1ccc(Cl)cc1Cl	Pf growth 96h inconclusive
NC(=O)c1ccc2nc(-c3ccc(Oc4ccc(Cl)cc4)cc3)[nH]c2c1	Shiga inhibitor 45 (no result: Pf growth 48h, LmPK inhibitor, Pf growth 96h)
C=CCc1cccc(/C=N/NC(=O)C(C)Nc2cccc(C)c2)c1O (stereo not drawn)	Pf growth 48h 13µM
O=C(NCCC1=CCCCC1)NC1CCCCC1	Shiga inhibitor 72, CHX counter 45
CC1Cc2nc(SCC(=O)Nc3ccc4c(c3)OCCO4)n(C)c(=O)c2S1 (stereo not drawn)	Pf growth 48h inconclusive, CHX counter 9.0, Pf growth 96h inconclusive
Cc1ccc(C)c(C(=O)CN2C(=O)NC3(CCc4ccccc43)C2=O)c1 (stereo not drawn)	Pf growth 48h inconclusive, Pf growth 96h 15µM (no result: Shiga inhibitor, LmPK inhibitor, CHX counter)
CCNC(=S)N(Cc1ccc2c(c1)OCO2)C1CC(=O)N(c2ccc(F)cc2)C1=O (stereo not drawn)	Pf growth 48h 9.28µM, Pf growth 96h inconclusive
COc1ccc(/C=N/NC(=O)c2ccn[nH]2)cc1COc1ccc(Cl)cc1	Pf growth 48h inconclusive, CHX counter 31
CCCCN1C(=O)C2Cc3c([nH]c4ccccc34)CN2C1=S (stereo not drawn)	Pf growth 48h inconclusive, Pf growth 96h inconclusive
CC(C)NC(=O)c1onc(CSc2ccc(F)cc2)c1C(=O)NC(C)C	Pf growth 48h 4.65µM, Pf growth 96h 9.28µM (no result: Shiga inhibitor, LmPK inhibitor, CHX counter)
COc1ccc(/C=C2\SC(N3CCc4ccccc4C3)=NC2=O)cc1OC	none
O=C(CC(=O)Nc1cccc(F)c1)Nc1cccc(F)c1	Pf growth 48h inconclusive
O=C(C1CCN(S(=O)(=O)c2cccnc2)CC1)N1CCN(c2ccccc2Cl)CC1	Pf growth 48h inconclusive, CHX counter 26
N#Cc1ccc(OCC(=O)N2CCN(c3ccc(C(F)(F)F)cn3)CC2)cc1	Pf growth 48h inconclusive, Pf growth 96h 4.15µM (no result: Shiga inhibitor, LmPK inhibitor, CHX counter)
Cc1c(C)c(C)c2[nH]c(-c3ccc4c(c3)OCO4)nc2c1C	Pf growth 48h 2.33µM, Shiga inhibitor 68.0, CHX counter 26.9, Pf growth 96h 2.08µM
Cc1cc(=O)cc(C)n1-c1ccccc1N	none

Screening results (PubChem)
